Measured values published in ChEMBL document CHEMBL5724796, “Tm Shift (DSF) assay results for EUbOPEN Chemogenomics Library” (2024).
Residues, ends and D or L forms follow the SMILES beside them. *: point of attachment. Cbz = O=C(OCc1ccccc1)*

What was measured:
Conditions in all cases: Compound concentration 20.0 uM
[1] = molecular target: Tyrosine-protein kinase ABL1 (Homo sapiens) (UniProt P00519)
[2] = molecular target: Bromodomain-containing protein 4 (Homo sapiens) (UniProt O60885)
[3] = molecular target: Cyclin-dependent kinase 2 (Homo sapiens) (UniProt P24941)
[4] = molecular target: Casein kinase I isoform delta (Homo sapiens) (UniProt P48730)
Casein kinase I isoform delta (Homo sapiens), sequence (P48730 whole entry, looked up, canonical isoform): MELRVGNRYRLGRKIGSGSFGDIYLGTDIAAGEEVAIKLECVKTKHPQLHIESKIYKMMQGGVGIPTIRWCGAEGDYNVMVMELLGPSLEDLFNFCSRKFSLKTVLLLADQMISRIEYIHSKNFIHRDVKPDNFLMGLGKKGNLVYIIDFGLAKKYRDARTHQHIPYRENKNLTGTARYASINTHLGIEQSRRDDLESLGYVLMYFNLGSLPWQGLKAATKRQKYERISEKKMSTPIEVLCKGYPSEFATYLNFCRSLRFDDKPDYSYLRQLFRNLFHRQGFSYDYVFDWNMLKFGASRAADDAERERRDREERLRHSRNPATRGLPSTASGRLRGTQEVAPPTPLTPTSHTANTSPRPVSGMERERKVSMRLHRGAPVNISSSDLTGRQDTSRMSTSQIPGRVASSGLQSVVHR

[5] = molecular target: Glycogen synthase kinase-3 beta (Homo sapiens) (UniProt P49841)
Glycogen synthase kinase-3 beta (Homo sapiens), sequence (P49841 whole entry, looked up): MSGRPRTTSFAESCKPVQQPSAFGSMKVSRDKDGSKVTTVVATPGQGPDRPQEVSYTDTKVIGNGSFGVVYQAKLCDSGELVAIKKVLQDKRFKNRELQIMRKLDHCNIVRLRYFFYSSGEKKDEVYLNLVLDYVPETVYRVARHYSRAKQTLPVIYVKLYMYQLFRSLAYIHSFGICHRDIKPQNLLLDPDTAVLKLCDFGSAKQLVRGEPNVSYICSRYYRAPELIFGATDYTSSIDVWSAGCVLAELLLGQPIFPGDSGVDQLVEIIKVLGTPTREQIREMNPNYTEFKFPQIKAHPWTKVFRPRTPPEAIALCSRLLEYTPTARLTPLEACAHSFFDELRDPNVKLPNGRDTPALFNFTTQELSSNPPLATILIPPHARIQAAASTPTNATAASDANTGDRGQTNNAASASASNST

[6] = molecular target: Mitogen-activated protein kinase 1 (Homo sapiens) (UniProt P28482)
Mitogen-activated protein kinase 1 (Homo sapiens), sequence (P28482 whole entry): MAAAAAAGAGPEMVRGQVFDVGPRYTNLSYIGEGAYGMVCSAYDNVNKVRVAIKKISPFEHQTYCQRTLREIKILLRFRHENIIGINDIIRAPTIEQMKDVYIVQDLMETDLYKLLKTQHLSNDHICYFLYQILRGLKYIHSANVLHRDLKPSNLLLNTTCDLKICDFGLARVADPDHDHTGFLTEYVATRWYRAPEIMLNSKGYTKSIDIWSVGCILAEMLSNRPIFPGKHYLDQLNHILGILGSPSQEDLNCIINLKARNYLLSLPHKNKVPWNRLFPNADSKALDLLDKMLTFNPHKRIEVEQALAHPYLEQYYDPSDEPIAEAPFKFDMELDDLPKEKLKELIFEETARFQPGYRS

[7] = molecular target: T1, Aurora kinase A (Homo sapiens) (UniProt O14965)
T1 sequence (whole entry): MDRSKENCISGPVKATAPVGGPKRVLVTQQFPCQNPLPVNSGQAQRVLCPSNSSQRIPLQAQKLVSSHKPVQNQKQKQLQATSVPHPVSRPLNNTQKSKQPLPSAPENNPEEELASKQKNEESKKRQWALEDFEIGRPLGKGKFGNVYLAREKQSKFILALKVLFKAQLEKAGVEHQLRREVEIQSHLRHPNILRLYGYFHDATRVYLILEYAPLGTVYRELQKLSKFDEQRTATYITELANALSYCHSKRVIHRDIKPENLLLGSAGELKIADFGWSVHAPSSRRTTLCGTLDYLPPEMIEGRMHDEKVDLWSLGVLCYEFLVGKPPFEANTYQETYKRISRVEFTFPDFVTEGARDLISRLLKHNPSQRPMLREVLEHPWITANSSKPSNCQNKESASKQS

[8] = molecular target: T2, Transcription intermediary factor 1-alpha (Homo sapiens) (UniProt O15164)
T2 sequence (whole entry): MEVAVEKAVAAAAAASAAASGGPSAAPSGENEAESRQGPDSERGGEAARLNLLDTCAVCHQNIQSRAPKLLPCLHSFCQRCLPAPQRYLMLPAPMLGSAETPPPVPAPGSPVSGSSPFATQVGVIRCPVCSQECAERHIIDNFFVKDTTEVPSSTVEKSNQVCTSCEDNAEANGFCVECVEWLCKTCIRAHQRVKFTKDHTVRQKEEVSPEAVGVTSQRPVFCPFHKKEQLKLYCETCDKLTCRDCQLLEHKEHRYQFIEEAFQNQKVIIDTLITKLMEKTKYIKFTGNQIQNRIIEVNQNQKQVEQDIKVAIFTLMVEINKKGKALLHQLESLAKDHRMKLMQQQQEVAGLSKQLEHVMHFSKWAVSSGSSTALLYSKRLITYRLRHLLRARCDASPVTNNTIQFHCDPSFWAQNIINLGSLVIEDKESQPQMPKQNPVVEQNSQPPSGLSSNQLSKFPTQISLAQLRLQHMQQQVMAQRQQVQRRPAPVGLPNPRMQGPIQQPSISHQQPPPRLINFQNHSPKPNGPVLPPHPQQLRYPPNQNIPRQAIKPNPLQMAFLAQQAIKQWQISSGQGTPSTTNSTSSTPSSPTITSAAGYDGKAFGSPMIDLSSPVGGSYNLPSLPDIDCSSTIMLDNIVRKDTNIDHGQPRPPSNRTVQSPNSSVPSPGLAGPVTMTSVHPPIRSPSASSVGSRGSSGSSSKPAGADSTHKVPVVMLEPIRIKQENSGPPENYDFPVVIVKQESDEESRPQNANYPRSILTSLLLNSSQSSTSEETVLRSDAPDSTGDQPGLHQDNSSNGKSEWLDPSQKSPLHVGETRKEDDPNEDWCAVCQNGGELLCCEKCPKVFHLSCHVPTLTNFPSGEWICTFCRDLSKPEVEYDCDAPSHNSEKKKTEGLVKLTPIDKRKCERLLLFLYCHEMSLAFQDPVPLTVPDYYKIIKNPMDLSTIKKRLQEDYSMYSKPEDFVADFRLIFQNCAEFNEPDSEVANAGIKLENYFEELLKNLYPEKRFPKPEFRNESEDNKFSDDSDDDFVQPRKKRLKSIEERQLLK

Tyrosine-protein kinase ABL1 (Homo sapiens), sequence (P00519 whole entry): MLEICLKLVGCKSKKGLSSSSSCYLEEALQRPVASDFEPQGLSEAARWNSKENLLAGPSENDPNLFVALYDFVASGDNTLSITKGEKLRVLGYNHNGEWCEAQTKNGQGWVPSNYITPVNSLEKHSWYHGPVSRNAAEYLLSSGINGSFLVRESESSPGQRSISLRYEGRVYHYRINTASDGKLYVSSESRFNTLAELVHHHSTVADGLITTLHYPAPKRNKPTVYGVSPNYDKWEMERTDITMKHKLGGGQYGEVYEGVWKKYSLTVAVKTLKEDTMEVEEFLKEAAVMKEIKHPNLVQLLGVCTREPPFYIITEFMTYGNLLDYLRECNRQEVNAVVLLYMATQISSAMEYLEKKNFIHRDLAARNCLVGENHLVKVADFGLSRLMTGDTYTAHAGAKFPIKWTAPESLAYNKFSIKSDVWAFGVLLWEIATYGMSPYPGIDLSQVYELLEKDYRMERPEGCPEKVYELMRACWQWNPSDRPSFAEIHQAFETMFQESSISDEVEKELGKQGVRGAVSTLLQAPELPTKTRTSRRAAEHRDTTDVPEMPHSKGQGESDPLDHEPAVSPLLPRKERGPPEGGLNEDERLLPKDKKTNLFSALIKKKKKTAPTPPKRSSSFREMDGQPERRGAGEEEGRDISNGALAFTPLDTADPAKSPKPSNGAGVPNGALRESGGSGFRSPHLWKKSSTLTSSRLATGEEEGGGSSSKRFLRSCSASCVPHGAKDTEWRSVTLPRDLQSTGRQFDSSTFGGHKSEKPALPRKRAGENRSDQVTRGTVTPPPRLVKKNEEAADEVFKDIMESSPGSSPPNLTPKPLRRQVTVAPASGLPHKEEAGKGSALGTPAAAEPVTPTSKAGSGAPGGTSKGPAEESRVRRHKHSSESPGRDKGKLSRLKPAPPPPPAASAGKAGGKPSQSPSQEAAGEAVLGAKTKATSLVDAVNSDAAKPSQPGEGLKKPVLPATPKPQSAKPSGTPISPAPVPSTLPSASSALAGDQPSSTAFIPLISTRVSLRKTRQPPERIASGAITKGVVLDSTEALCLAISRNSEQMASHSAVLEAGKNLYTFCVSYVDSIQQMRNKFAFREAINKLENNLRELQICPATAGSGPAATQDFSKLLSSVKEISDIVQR

| Compound | ΔTm [1] [°C] | ΔTm [2] [°C] | ΔTm [3] [°C] | ΔTm [4] [°C] | ΔTm [5] [°C] | ΔTm [6] [°C] | ΔTm [7] [°C] | ΔTm [8] [°C] |
| --- | --- | --- | --- | --- | --- | --- | --- | --- |
| Cn1cc(C(=O)Nc2ccc([C@@H]3C[C@H]3NCC3CC3)cc2)cn1 | 0.52 | -3.07 | 0.01 | -0.16 | -0.77 | 0.06 | -2.24 | 0.47 |
| O=C(Nc1ccc2[nH]nc(-c3ccncc3)c2c1)[C@@H]1CCN(CC(=O)N2CCN(c3ccc(-c4ncccn4)cc3)CC2)C1 | 1.95 | -1.51 | 0.12 | 1.66 | 1.44 | 13.1 | 3.82 | -0.46 |
| CC1(NC(=O)COc2cccc(-c3nc4c(c(Nc5ccc(-c6cn[nH]c6)cc5)n3)CN(C3CCC3)CC4)c2)CC1 | 0.81 | -2.72 | 0.02 | -0.75 | -0.18 | 0.14 | 0.11 | -0.35 |
| O=CC1CCCN1C(=O)C1CCCN1C(=O)OCc1ccccc1 (stereo not drawn) (Cbz-Pro-Pro-aldehyde; configuration not given here) | 0.3 | -1.06 | -0.15 | 0.22 | -0.2 | 0.12 | -0.83 | -0.47 |
| Nc1c[nH]c(=O)c2cc(-c3ccccc3)sc12 | 0.27 | -1.56 | -0.22 | 0.6 | -0.86 | 0.57 | -0.64 | -1.2 |
| Cc1cc(OCCCNCCC(N)=O)ccc1Cc1c(O[C@@H]2O[C@H](CO)[C@@H](O)[C@H](O)[C@H]2O)n[nH]c1C(C)C | 0.54 | -1.5 | 0.03 | -0.12 | -0.7 | 0.24 | -2.37 | -0.75 |
| CNC(=O)N1CCc2c(c(N3CCCc4cc(-c5cnn(C)c5)c(C(F)F)cc43)nn2C2CCOCC2)C1 | 0.09 | 1.4 | 0.2 | 0.34 | -0.47 | -0.36 | -1.06 | -2.05 |
| Cc1[nH]c2c(N3CCO[C@H](CO)C3)c(C#N)c(C(F)(F)F)nc2c1Cl | 0.59 | -1.62 | 1.92 | 0.2 | 1.93 | 1.85 | -1.95 | -1.25 |
| CNC(=O)c1cnc(N2CCC[C@H](N)C2)nc1Nc1cc(C(C)C)nc(C(C)C)c1 | 0.5 | -1.65 | 0.07 | 1.75 | -0.33 | 0.06 | -0.12 | -1 |
| C[C@@H]1O[C@@H](CC(=O)O)CC2=C1C(=O)c1c(O)cccc1C2=O | 0.53 | -3.04 | 0.21 | -1.39 | -2.21 | -0.24 | -2.94 | -2.3 |
| Cc1cccc(Nc2ccncc2S(=O)(=O)NC(=O)NC(C)C)c1 | 0.72 | -2.84 | -0.02 | -0.02 | -0.74 | 0.43 | -2.33 | 0.72 |
